Bioassay records as filed in PubChem BioAssay.
JMJD2A Tudor: qHTS Assay for Inhibitors of JMJD2A-Tudor Domain. Lysine-specific demethylase 4A (Homo sapiens), O75164. AlphaScreen JMJD2A-Tudor / H3K4me3 peptide binding. Potency, µM (highest dose often 114 µM), for the others: at the highest dose activity change, negative = inhibition, hits mostly inhibitors. 390,000 compounds, 4.4% hits. AID 504339, 2011; note: % is set by controls: 0 for no effect and ±100 for the full control effect; nearly all actives have a fitted effect of over 50% in size
BAZ2B inh: qHTS Assay for Inhibitors of BAZ2B; Potency, µM (doses to about 114 µM), for inactives: at the highest dose activity change, negative = inhibition, hits mostly inhibitors; AID 504333, 2011; Bromodomain adjacent to zinc finger domain protein 2B (Homo sapiens), Q9UIF8; 360,000 compounds, 4.4% hits; AlphaScreen BAZ2B-H3K14Ac peptide displacement; note: % is set by controls: 0 for no effect and ±100 for the full control effect; nearly all actives have a fitted effect of over 60% in size
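Inhibition is scored as reduced AlphaScreen emission. The BAZ2B/b-H3(5-23)K14Ac complex (50 nM each) in PBS pH 7.4, 0.01% Tween-20 meets compound (up to 110 uM) for 30 min at RT before bead addition.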
G9a inh: qHTS Assay for Inhibitors of Histone Lysine Methyltransferase G9a; Histone-lysine N-methyltransferase EHMT2 (Homo sapiens), Q96KQ7; G9a H3K9 monomethylation, AlphaScreen, 2 h; Potency, µM (doses to about 102 µM), inactives show at the highest dose activity, negative = inhibition, most hits filed as inhibitors; 350,000 compounds, 8.8% hits; AID 504332, 2011; note: % is set by controls: 0 for no effect and ±100 for the full control effect; nearly all actives have a fitted effect of over 75% in size
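G9a (20 nM) preincubated 15 min RT with compounds, then 500 nM biotinylated H3K9 peptide and 20 uM SAM added; 2 h RT reaction. Monomethyl-H3K9 product detected by AlphaScreen with anti-H3K9me1 antibody, streptavidin donor and anti-rabbit IgG acceptor beads.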
HP1b binding inh: HTS for Inhibitors of HP1-beta Chromodomain Interactions with Methylated Histone Tails; 390,000 compounds, 0.56% hits; Chromobox protein homolog 1 (Homo sapiens), P83916; Potency, µM (highest dose often 114 µM), without a hit: at the top dose activity change, negative = inhibition, usual class: inhibitors; AlphaScreen HP1-beta / biotin-H3K9me3 peptide binding; AID 540317, 2011; note: nearly all actives have a fitted effect of over 70% in size
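AlphaScreen: HP1-beta (50 nM) preformed 30 min with biotin-H3(1-18)K9me3 peptide (50 nM) in PBS pH 7.4, 0.01% Tween-20. Compound added for 30 min at RT, then streptavidin donor/nickel chelate acceptor beads (10 ug/mL) for 30 min.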
L3MBTL1 block: qHTS Assay for the Inhibitors of L3MBTL1; 230,000 compounds, 0.66% hits; Lethal(3)malignant brain tumor-like protein 1 (Homo sapiens), Q9Y468; Potency, µM (titrated, usually from 57.1 µM), for the others: top-dose activity, negative = inhibition, most hits filed as inhibitors; AlphaScreen L3MBTL1–H3K9me1 peptide binding; AID 485360, 2010; note: % is set by controls: 0 for no effect and ±100 for the full control effect; nearly all actives have a fitted effect of over 60% in size
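AlphaScreen proximity signal between nickel-chelate acceptor and streptavidin donor beads (final 10 ug/mL) reports binding of 50 nM L3MBTL1 to 75 nM biotin-H3 K9me1 peptide; complex incubated with compounds 30 min at room temperature; cefsulodin titration as control.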
An asterisk follows results filed as active; [ ] = remark or other dose. Only some compounds are listed: those with a hit (about 11% of all), similar ones and a draw of the others. Calls come from the whole dose curve; as a rule, active = well fitted inhibition curve with a large enough effect; inconclusive = small, poorly fitted or top-dose-only effect; inactive = no such curve, though single readings can be large or run the other way. Potency is the fitted concentration of half-maximal effect.

`Cc1ccc(NC(=O)C(C)n2nnc3sc4c(c3c2=O)CCCC4)cc1Cl` (stereo unspecified) gave JMJD2A Tudor -29.2%, BAZ2B inh -15.5%, G9a inh inconclusive and HP1b binding inh 41.5%.
For Cc1cc(=O)[nH]c(N/N=C/c2c(F)c(F)c(F)c(F)c2F)n1 the results were JMJD2A Tudor 15.2%, BAZ2B inh inconclusive, G9a inh -0.9% and HP1b binding inh 30.8%.
Screening Cn1nc(-c2ccc(OCC(=O)Nc3cccc(C(F)(F)F)c3)cc2)c2ccccc2c1=O returned JMJD2A Tudor -19.9%, BAZ2B inh -30.7%, G9a inh 3.8%[59 µM] and HP1b binding inh 15.5%.
`COc1ccccc1CN1C[C@@H]2C[C@@H](c3[nH]c4c(C)cccc4c3C)N3CCC[C@@]23C1=O` gave JMJD2A Tudor -35.9%, BAZ2B inh inconclusive, G9a inh 44.7µM*, HP1b binding inh 17.2% and L3MBTL1 block -28.6%.
Screening CC(C)N1CCN(S(=O)(=O)c2ccccc2)CC1 returned JMJD2A Tudor 28.2µM*, BAZ2B inh inconclusive, G9a inh 22.4µM*, HP1b binding inh inconclusive and L3MBTL1 block 0.7%.
CN(C(=O)CSc1nc2ccc(NC(=O)COc3ccc(F)cc3)cc2s1)c1ccccc1 was read as JMJD2A Tudor -17.9%, BAZ2B inh -14.3%, G9a inh -3.2%[59 µM] and HP1b binding inh 21.2%.
For CC1=NN(c2ccccc2)C(=O)C1c1ccccc1 (stereo unspecified) the results were JMJD2A Tudor -33.6%, BAZ2B inh -31.8%, G9a inh -12.9%[59 µM], HP1b binding inh -5.1% and L3MBTL1 block -2.0%.
For O=C(Cc1ccccc1)c1nc2ccccc2s1 the results were JMJD2A Tudor inconclusive, BAZ2B inh 70.8µM*, G9a inh inconclusive, HP1b binding inh inconclusive and L3MBTL1 block -16.0%.
CCOc1cccc2sc(N(Cc3cccnc3)C(=O)C3CCCCC3)nc12 was read as JMJD2A Tudor -5.2%, BAZ2B inh -3.6%, G9a inh 4.5%[59 µM] and HP1b binding inh 36.7%.
CC1(C2(O)CC(c3ccccc3)ON2)CCCCC1 (stereo unspecified) was read as BAZ2B inh 42.5% and G9a inh 39.8µM*.
O=C(CC(c1ccc(F)cc1)c1ccco1)N1CCCC1 (stereo unspecified) was read as JMJD2A Tudor -19.9%, BAZ2B inh 6.8%, G9a inh 39.8µM*, HP1b binding inh 32.4% and L3MBTL1 block -4.2%.
Screening C=CCN1C(=O)C2(NC(=O)c3ccccc3N2)c2ccccc21 (stereo unspecified) returned JMJD2A Tudor 10.7%, BAZ2B inh -14.1%, G9a inh -0.3%, HP1b binding inh 35.9% and L3MBTL1 block 5.2%.
O=C(CSc1ccccc1)Nc1ccc2c(c1)OCO2 was read as JMJD2A Tudor 1.4%, BAZ2B inh 0.3%, G9a inh 3.4% and HP1b binding inh 12.6%.
For O=C1NC(=S)N/C1=C/c1cccc([N+](=O)[O-])c1O the results were JMJD2A Tudor -23.6%, BAZ2B inh inconclusive, G9a inh -3.0%[2.33 µM], HP1b binding inh -10.7% and L3MBTL1 block -5.4%.
`CC(C)CCOc1ccc(C(=O)CCNC(C)C(=O)O)cc1` (stereo unspecified) gave BAZ2B inh -1.9%, G9a inh 5.62µM* and L3MBTL1 block 9.2%.
Screening COc1ccccc1Nc1ncccc1[N+](=O)[O-] returned JMJD2A Tudor 44.7µM*, BAZ2B inh 31.6µM*, G9a inh 8.91µM*, HP1b binding inh inconclusive and L3MBTL1 block inconclusive.
`CCCCCC(O)(CCN1CCCCC1)c1ccc(OCC)cc1` (stereo unspecified) gave JMJD2A Tudor 39.8µM*, BAZ2B inh -16.2%, G9a inh 15.3%[59 µM] and HP1b binding inh 9.3%.
`CCCNS(=O)(=O)c1cc(CN2C(=O)c3cccnc3C2=O)ccc1OC` gave JMJD2A Tudor 89.1µM*, BAZ2B inh inconclusive, G9a inh -8.0% and HP1b binding inh 8.4%.
Screening COc1cccc(Nc2nc(-c3sc(NC(=O)c4ccccc4)nc3C)cs2)c1 returned JMJD2A Tudor 79.4µM*, BAZ2B inh inconclusive, G9a inh 50.1µM*, HP1b binding inh inconclusive and L3MBTL1 block -7.4%.
Screening O=C(CCN1N=C(c2ccccc2)CCC1=O)NCC1COc2ccccc2O1 (stereo unspecified) returned JMJD2A Tudor 3.2%, BAZ2B inh -9.3%, G9a inh 5.6%[0.501 µM] and HP1b binding inh 40.1%.
For Cn1c(=O)c2c(nc3n(-c4ccc(O)cc4)c(-c4ccc(Br)cc4)cn23)n(C)c1=O the results were JMJD2A Tudor -2.6%, BAZ2B inh -12.8%, G9a inh 16.6%[59 µM] and HP1b binding inh 39.2%.
O=C(Nc1ccc(N2CCN(C(=O)c3ccccc3)CC2)cc1)c1ccc(Br)o1 was read as JMJD2A Tudor -27.6%, BAZ2B inh inconclusive, G9a inh 31.6µM*, HP1b binding inh -2.4% and L3MBTL1 block -14.8%.
For CC(=O)c1ccc(S(=O)(=O)NCC(=O)N2CCN(C/C=C/c3ccccc3)CC2)cc1 the results were JMJD2A Tudor -27.1%, BAZ2B inh -3.9%, G9a inh 7.94µM*, HP1b binding inh 5.5% and L3MBTL1 block 0.0%.
Cc1ccc(S(=O)(=O)N2CCOCC2)cc1C(=O)NCCN1C(=O)S/C(=C\c2ccccc2Cl)C1=O was read as JMJD2A Tudor -11.3%[57.1 µM], BAZ2B inh -4.9%, G9a inh -10.4%[59 µM], HP1b binding inh 8.4% and L3MBTL1 block -12.7%.
Screening O=C(NNc1cc(Br)c(O)c(Br)c1)c1ccccc1 returned JMJD2A Tudor 8.91µM*, BAZ2B inh 8.91µM*, G9a inh 5.01µM* and HP1b binding inh 39.8µM*.
`COc1cccc2c1[C@@H]1CN(CCCCn3c(=O)[nH]c4c(sc5ncc(-c6ccccc6)nc54)c3=O)C[C@@H]1CO2` gave JMJD2A Tudor inconclusive, BAZ2B inh inconclusive, G9a inh 12.6µM*, HP1b binding inh -1.7% and L3MBTL1 block -5.8%.
Screening CCOc1ccccc1NC(=O)CSc1nnc2[nH]c(=O)cc(-c3ccccc3)n12 returned JMJD2A Tudor -13.0%, BAZ2B inh -4.0%, G9a inh inconclusive and HP1b binding inh 61.8%.
For Cc1nc2ccc(NC(=S)N3CCN(c4ccccn4)CC3)cc2nc1C the results were JMJD2A Tudor -18.8%[57.1 µM], BAZ2B inh 4.0%, G9a inh -20.3%[59 µM], HP1b binding inh 16.8% and L3MBTL1 block 7.6%.
